Assay results reported in publication PMC7862700, “An all-to-all approach to the identification of sequence-specific readers for epigenetic DNA modifications on cytosine”.

How the values were obtained:
Test in all cases: DAPPL (digital affinity profiling via proximity ligation, sequencing); 10 mM Tris-HCl pH 7.5, 50 mM NaCl, 1 mM DTT, 4% glycerol, room temperature, 30 min; GST-TFs on glutathione beads, 16-mer random dsDNA library, 0.1% formaldehyde crosslink after washing; high values mean tight binding
Conditions in all cases: protein: recombinant; tags: N-terminal GST; dsDNA, one strand shown
ERF = biological target: T1, ERF (Homo sapiens, UniProt P50548 1-548)
T1 sequence: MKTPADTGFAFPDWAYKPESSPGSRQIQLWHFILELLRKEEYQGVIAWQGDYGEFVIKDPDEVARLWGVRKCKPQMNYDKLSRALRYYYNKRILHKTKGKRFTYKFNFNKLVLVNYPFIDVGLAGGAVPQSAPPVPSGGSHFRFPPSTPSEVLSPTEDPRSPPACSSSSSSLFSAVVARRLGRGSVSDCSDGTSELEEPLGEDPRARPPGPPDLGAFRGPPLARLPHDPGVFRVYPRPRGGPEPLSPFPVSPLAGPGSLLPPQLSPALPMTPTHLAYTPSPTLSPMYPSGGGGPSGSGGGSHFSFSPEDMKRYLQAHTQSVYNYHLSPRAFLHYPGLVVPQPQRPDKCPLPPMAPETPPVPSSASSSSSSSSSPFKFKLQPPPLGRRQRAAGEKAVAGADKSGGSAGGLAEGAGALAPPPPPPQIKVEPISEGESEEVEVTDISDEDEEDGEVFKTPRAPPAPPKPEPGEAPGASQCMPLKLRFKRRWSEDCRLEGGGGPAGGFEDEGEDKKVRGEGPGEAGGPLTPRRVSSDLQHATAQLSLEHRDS
How it was run: (§1)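 Binding signal is each hexamer's read frequency for a factor divided by its frequency in the tag-only sample. The factors were GST-fused human transcription factors from yeast, captured on glutathione beads, DNA-barcoded and pooled with that sample. Pools were incubated with 200 nmole of a random double-stranded 16-mer DNA library in Tris/NaCl/DTT/glycerol buffer at room temperature for 30 min, then washed, crosslinked with 0.1% formaldehyde, proximity-ligated with BsaI/T4 ligase (1 h, 37 °C), PCR-amplified and sequenced on an Illumina NextSeq500.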

ETV3L = biological target: T2, ETV3L (Homo sapiens, UniProt Q6ZN32 1-361)
T2 sequence: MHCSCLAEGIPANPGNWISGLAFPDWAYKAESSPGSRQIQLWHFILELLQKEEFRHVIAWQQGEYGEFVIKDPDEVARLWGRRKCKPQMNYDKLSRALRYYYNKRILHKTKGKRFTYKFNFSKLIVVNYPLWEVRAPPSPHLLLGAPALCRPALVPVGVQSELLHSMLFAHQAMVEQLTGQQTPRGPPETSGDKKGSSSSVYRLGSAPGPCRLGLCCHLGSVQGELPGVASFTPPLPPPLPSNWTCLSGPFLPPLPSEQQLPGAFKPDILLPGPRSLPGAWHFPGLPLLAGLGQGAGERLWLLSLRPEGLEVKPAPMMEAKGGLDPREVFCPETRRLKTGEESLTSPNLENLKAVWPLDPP
How it was run: as §1

ETS2 = biological target: T3, ETS2 (Homo sapiens, UniProt P15036 1-469)
T3 sequence: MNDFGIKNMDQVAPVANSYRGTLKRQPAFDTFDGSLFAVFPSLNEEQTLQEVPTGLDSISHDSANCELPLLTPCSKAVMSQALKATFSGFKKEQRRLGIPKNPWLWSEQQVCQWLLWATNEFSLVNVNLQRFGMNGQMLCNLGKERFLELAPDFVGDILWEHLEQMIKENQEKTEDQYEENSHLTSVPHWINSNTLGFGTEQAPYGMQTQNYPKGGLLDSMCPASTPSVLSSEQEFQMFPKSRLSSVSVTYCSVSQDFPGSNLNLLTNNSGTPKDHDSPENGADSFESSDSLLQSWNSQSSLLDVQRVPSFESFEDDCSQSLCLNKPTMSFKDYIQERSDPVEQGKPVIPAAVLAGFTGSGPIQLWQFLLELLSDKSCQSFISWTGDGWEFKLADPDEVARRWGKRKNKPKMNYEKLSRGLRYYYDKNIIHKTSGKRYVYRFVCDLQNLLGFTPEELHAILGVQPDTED
How it was run: as §1

SPDEF = biological target: T4, SPDEF (Homo sapiens, UniProt O95238 1-335)
T4 sequence: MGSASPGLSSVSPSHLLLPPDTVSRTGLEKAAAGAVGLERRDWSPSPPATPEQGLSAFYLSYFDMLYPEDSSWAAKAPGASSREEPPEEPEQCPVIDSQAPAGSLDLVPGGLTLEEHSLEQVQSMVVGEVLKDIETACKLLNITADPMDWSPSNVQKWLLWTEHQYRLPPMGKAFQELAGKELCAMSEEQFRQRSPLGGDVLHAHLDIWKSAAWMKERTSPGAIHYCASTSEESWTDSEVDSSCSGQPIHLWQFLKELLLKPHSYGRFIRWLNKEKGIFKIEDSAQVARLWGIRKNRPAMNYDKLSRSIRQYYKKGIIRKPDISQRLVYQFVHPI
How it was run: as §1

ETV7 = biological target: T5, ETV7 (Homo sapiens, UniProt Q9Y603 1-341)
T5 sequence: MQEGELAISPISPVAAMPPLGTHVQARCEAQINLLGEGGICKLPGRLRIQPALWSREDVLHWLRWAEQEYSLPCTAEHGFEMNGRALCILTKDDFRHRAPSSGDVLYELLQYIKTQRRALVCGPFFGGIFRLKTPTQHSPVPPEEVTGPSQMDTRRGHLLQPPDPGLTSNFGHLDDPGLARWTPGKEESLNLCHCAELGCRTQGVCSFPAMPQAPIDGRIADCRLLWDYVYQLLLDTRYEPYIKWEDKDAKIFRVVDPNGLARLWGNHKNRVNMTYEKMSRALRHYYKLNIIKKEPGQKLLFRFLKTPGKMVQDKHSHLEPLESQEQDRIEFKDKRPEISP
How it was run: as §1

ELF5 = biological target: T6, ELF5 (Homo sapiens, UniProt Q9UKW6-2 1-255)
T6 sequence: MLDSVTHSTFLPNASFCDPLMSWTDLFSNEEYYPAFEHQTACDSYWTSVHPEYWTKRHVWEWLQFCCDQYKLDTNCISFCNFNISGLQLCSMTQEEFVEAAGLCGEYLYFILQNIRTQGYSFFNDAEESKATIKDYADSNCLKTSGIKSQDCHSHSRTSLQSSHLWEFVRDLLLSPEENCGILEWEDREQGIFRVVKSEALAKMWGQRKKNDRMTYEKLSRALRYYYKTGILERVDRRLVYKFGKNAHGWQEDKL
How it was run: as §1

ETV3 = biological target: T7, ETV3 (Homo sapiens, UniProt P41162-2 1-143)
T7 sequence: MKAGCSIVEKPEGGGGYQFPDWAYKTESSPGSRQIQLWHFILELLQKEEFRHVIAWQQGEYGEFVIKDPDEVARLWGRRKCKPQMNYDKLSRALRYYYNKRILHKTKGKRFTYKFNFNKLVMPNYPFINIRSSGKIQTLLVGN
How it was run: as §1

ETV6 = ETV6 (Homo sapiens, UniProt P41212 1-452)
Sequence of ETV6 (P41212 whole entry): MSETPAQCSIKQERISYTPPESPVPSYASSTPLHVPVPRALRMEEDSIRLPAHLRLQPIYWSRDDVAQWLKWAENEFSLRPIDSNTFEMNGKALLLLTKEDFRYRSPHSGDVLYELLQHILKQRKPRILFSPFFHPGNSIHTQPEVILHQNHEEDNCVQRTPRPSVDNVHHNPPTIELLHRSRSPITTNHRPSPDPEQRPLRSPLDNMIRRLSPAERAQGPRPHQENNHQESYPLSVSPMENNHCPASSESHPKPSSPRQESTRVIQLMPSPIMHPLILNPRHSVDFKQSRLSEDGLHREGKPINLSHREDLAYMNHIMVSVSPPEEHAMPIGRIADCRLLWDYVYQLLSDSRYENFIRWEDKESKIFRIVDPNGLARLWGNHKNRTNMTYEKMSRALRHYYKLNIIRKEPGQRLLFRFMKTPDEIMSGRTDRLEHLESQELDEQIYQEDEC
How it was run: as §1

Sequence | binding signal (ERF) | binding signal (ETV3L) | binding signal (ETS2) | binding signal (SPDEF) | binding signal (ETV7) | binding signal (ELF5) | binding signal (ETV3) | binding signal (ETV6)
TGATCT | 1.35 fold enrichment (6-mer frequency, TF over GST control) | 1.1 fold enrichment (6-mer frequency, TF over GST control) | 1.31 fold enrichment (6-mer frequency, TF over GST control) | 1.23 fold enrichment (6-mer frequency, TF over GST control) | 1.11 fold enrichment (6-mer frequency, TF over GST control) | 1.22 fold enrichment (6-mer frequency, TF over GST control) | 1.25 fold enrichment (6-mer frequency, TF over GST control) | 1.06 fold enrichment (6-mer frequency, TF over GST control)
CATTTT | 1.22 fold enrichment (6-mer frequency, TF over GST control) | 1.24 fold enrichment (6-mer frequency, TF over GST control) | 1.1 fold enrichment (6-mer frequency, TF over GST control) | 1.06 fold enrichment (6-mer frequency, TF over GST control) | 1.2 fold enrichment (6-mer frequency, TF over GST control) | 1.22 fold enrichment (6-mer frequency, TF over GST control) | 1.18 fold enrichment (6-mer frequency, TF over GST control) | 1.28 fold enrichment (6-mer frequency, TF over GST control)
CAATAT | 1.28 fold enrichment (6-mer frequency, TF over GST control) | 1.26 fold enrichment (6-mer frequency, TF over GST control) | 1.28 fold enrichment (6-mer frequency, TF over GST control) | 1.34 fold enrichment (6-mer frequency, TF over GST control) | 1.27 fold enrichment (6-mer frequency, TF over GST control) | 1.2 fold enrichment (6-mer frequency, TF over GST control) | 1.33 fold enrichment (6-mer frequency, TF over GST control) | 1.23 fold enrichment (6-mer frequency, TF over GST control)
TTACAC | 1.2 fold enrichment (6-mer frequency, TF over GST control) | 1.15 fold enrichment (6-mer frequency, TF over GST control) | 1.22 fold enrichment (6-mer frequency, TF over GST control) | 1.23 fold enrichment (6-mer frequency, TF over GST control) | 1.19 fold enrichment (6-mer frequency, TF over GST control) | 1.19 fold enrichment (6-mer frequency, TF over GST control) | 1.15 fold enrichment (6-mer frequency, TF over GST control) | 1.2 fold enrichment (6-mer frequency, TF over GST control)
GCCCTA | 1.21 fold enrichment (6-mer frequency, TF over GST control) | 1.17 fold enrichment (6-mer frequency, TF over GST control) | 1.22 fold enrichment (6-mer frequency, TF over GST control) | 1.21 fold enrichment (6-mer frequency, TF over GST control) | 1.12 fold enrichment (6-mer frequency, TF over GST control) | 1.11 fold enrichment (6-mer frequency, TF over GST control) | 1.18 fold enrichment (6-mer frequency, TF over GST control) | 1.17 fold enrichment (6-mer frequency, TF over GST control)
CTTGGA | 1.12 fold enrichment (6-mer frequency, TF over GST control) | 1.11 fold enrichment (6-mer frequency, TF over GST control) | 1.14 fold enrichment (6-mer frequency, TF over GST control) | 1.22 fold enrichment (6-mer frequency, TF over GST control) | 1.14 fold enrichment (6-mer frequency, TF over GST control) | 1.09 fold enrichment (6-mer frequency, TF over GST control) | 1.08 fold enrichment (6-mer frequency, TF over GST control) | 1.03 fold enrichment (6-mer frequency, TF over GST control)
TTCAAA | 1.26 fold enrichment (6-mer frequency, TF over GST control) | 1.27 fold enrichment (6-mer frequency, TF over GST control) | 1.25 fold enrichment (6-mer frequency, TF over GST control) | 1.23 fold enrichment (6-mer frequency, TF over GST control) | 1.19 fold enrichment (6-mer frequency, TF over GST control) | 1.21 fold enrichment (6-mer frequency, TF over GST control) | 1.23 fold enrichment (6-mer frequency, TF over GST control) | 1.27 fold enrichment (6-mer frequency, TF over GST control)
